This passage reports binding signal results from publication PMC7819943, “Rice protein-binding microarrays: a tool to detect cis-acting elements near promoter regions in rice”.

In all, about 35,000 sequences were measured (“fluorescence intensity (a.u.)”: median about 10,000, highest 2% from about 52,000 on). What follows is part of a selection rich in the highest values, with near analogues and random picks from the rest.

The assay concerns the target T1, OsWOX13 (Oryza sativa, UniProt Q5QMM3 1-267).
T1 sequence: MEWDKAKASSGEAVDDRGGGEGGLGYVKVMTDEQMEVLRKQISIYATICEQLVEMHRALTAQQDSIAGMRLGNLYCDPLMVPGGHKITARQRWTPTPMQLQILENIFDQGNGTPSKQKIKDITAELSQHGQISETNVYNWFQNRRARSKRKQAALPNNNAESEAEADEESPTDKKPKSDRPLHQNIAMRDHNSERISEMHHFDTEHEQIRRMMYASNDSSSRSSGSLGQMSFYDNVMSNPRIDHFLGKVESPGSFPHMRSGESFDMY
Put plainly: protein-binding microarray (RPBM); PBS, 2% BSA, 51.3 ng/ul salmon testes DNA, 50 uM zinc acetate, 200 nM TF, 25 C, 1 h; high values mean tight binding. The conditions noted are these: protein: recombinant; tags: N-terminal polyhistidine and DsRed monomer fusion (pET32a); label: CyDye5-dUTP incorporated in the synthesized complementary strand; 3' TTTTT single-stranded linker to array surface; dsDNA, one strand shown. In short, it runs like this: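 In PBS with 2% BSA, salmon testes DNA and 50 µM zinc acetate, 200 nM protein was incubated on a custom Agilent array at 25 °C for 1 h and then washed off. The array had been made double-stranded by primer extension with Cy5-dUTP and blocked with 2% BSA. The proteins were transcription factors fused N-terminally to polyhistidine and DsRed, expressed in E. coli BL21-CodonPlus and purified on Ni–NTA. The binding signal is per-feature fluorescence intensity (arbitrary units) from an Axon 4000B scanner.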
With “ATAATGGGAAATGGAGGGTGGGATTGGGATTAGAAAATGACGGAGTCACCTAGTGCAG”, the binding signal is 3290 fluorescence intensity (a.u.).

For the sequence “ATTTGATTTGATCACAACACATTAGCTTGGTTGCTCCATGCGGAGTCACCTAGTGCAG”, the binding signal is 41800 fluorescence intensity (a.u.).

As for “CCATGATGATGAGTCATTTTAACAGTCTGCAAGTACTAAACGGAGTCACCTAGTGCAG”, the binding signal was 8500 fluorescence intensity (a.u.).

On to “ACAACAACAGCTTTGATCAATCAATCCATCAACTCAGGTTCGGAGTCACCTAGTGCAG”, for which the binding signal was 11400 fluorescence intensity (a.u.).

Take “CCCCATCGTCACTTATAATTTATGAATAAAACTTTTAGATCGGAGTCACCTAGTGCAG”: the binding signal was 4840 fluorescence intensity (a.u.).

As to “TGGAGGGATTTGATTTGGAAAGGATTTGGATTCGGGATTGCGGAGTCACCTAGTGCAG”, the binding signal is 3870 fluorescence intensity (a.u.).

For the sequence “AGGGAATTTTATGATTTGCATTGGTGCTGAGGTCAAACCCCGGAGTCACCTAGTGCAG”, the binding signal was 7180 fluorescence intensity (a.u.).

Consider “AAATCAATCTGATGGGCCGAATTGGAGGCCCATATCCGTGCGGAGTCACCTAGTGCAG”, for which the binding signal is 8660 fluorescence intensity (a.u.).

For the sequence “ACAGATTAATTAGGCTTAATATATTCATATCGCAGTTTACCGGAGTCACCTAGTGCAG”, the binding signal was 50500 fluorescence intensity (a.u.).

Consider “CCTTAATTTTCAGTGTTAGTAATTTTCATTAACTAATTCTCGGAGTCACCTAGTGCAG”, for which the binding signal is 16200 fluorescence intensity (a.u.).

For the sequence “GTTGAATGTTTTGTATGATTTGAACCTGAAAACTGCATGACGGAGTCACCTAGTGCAG”, the binding signal was 7380 fluorescence intensity (a.u.).

Take “ATGTGTCAATTAATTATTTGCCACTCGCTGTCTATGACATCGGAGTCACCTAGTGCAG”: the binding signal was 28300 fluorescence intensity (a.u.).

“TGGTGGTGGTGGTGGTAGGGTTAGGGGTAGGAGGGGTCTCCGGAGTCACCTAGTGCAG”: the binding signal is 8890 fluorescence intensity (a.u.).

For the sequence “ATTGCAGATTGATTTATCTCGTCAAGATTGATGAGCATGCCGGAGTCACCTAGTGCAG”, the binding signal is 63500 fluorescence intensity (a.u.).

In the case of “TTTGATTAATTCAGTGCTTCCTTCCCGTTACATTACACTGCGGAGTCACCTAGTGCAG”, the binding signal was 54000 fluorescence intensity (a.u.).

As for “GACGCGTCGGTGCTGATTGACTCGACGGCCGGCAACGTGGCGGAGTCACCTAGTGCAG”, the binding signal was 22800 fluorescence intensity (a.u.).

As to “TCGGTATTGTGATTGAGGGGTAAGAGTAAGTTTCGGCCACCGGAGTCACCTAGTGCAG”, the binding signal is 18700 fluorescence intensity (a.u.).

Take “AGTTTTACAATAAATTTACTGTTATAAATATACATTTAACCGGAGTCACCTAGTGCAG”: the binding signal is 6140 fluorescence intensity (a.u.).

For the sequence “GTAATTAGCTAATCAATCTTTTCGGCTGTGCTTAATTAACCGGAGTCACCTAGTGCAG”, the binding signal is 33500 fluorescence intensity (a.u.).

On to “TTGATTGATCTTTGGTTGGATGGATGCTTGATGATGTGCTCGGAGTCACCTAGTGCAG”, for which the binding signal was 31900 fluorescence intensity (a.u.).

With “ATAATGGATTGCTTGTTCCAGCACTGAATGTGCTGCCAAGCGGAGTCACCTAGTGCAG”, the binding signal is 6550 fluorescence intensity (a.u.).

For the sequence “GTGTGATTTGCTAATTGGGTTTGTTATGAAGCTGGTTATCCGGAGTCACCTAGTGCAG”, the binding signal is 54000 fluorescence intensity (a.u.).

Take “GTCCAGGCTTAATTCAATCATTATATGTACATATCTTTGTCGGAGTCACCTAGTGCAG”: the binding signal is 6860 fluorescence intensity (a.u.).

Take “TGGTTATTATATTGATTATAGATAATTTGAAGTTAGTAGTCGGAGTCACCTAGTGCAG”: the binding signal is 31500 fluorescence intensity (a.u.).

“CAGATGATTAGTAATGTTAATTATGAATAAACTTGCACGCCGGAGTCACCTAGTGCAG”: the binding signal is 51800 fluorescence intensity (a.u.).

On to “CCAAACAGATTGAACTCGACGATTGGACGAATACGGCGATCGGAGTCACCTAGTGCAG”, for which the binding signal was 58900 fluorescence intensity (a.u.).

For “AAAGAGAACACATAATTGATTTGGAGCACCCAAATAATTTCGGAGTCACCTAGTGCAG”, the binding signal was 15200 fluorescence intensity (a.u.).

With “TCATTGATTGATTGGTACTACTACTGCTAGAAGAAAAGGCCGGAGTCACCTAGTGCAG”, the binding signal was 55200 fluorescence intensity (a.u.).

Take “GTCGAAAATTATATCGGAATTAGCAGAGTGTGGCATAGCACGGAGTCACCTAGTGCAG”: the binding signal was 4260 fluorescence intensity (a.u.).

Turning to “AATAATTTGCCAATACCAACATTTTACTATAAATACTTATCGGAGTCACCTAGTGCAG”, the binding signal is 5410 fluorescence intensity (a.u.).

As to “TTTTAGATTGGGTTATTTATAAGGCTAAGTTTTAATTTAACGGAGTCACCTAGTGCAG”, the binding signal was 4150 fluorescence intensity (a.u.).
